This is a sample that favours compounds with a hit; in the whole collection about 7.8% have one here.
PostGolgi ctrl = growth inhibition of yeast control strain, primary screen, counter-screen for post-Golgi transport modulator project; efflux-deficient yeast background strain, growth absorbance A615, 16 h; inhibition, % at 10 µM; 98,000 tested, 5% active
PostGolgi yeast = phenotypic screen on post-Golgi transport, primary screen; post-Golgi transport phenotypic cell assay; inhibition, % at 10 µM; 98,000 tested, 0.9% active;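 note: yeast cells grown in 1536-well plates; yeast grown about 18 h at 30C before absorbance read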
Cav3 T inh = Cav3.2 calcium influx blockers – cell-based, Fluo-4 calcium fluorescence, FDSS, MLSMR library, primary screen; Voltage-dependent T-type calcium channel subunit alpha-1H (Homo sapiens), O95180; Cav3.2-expressing cells; stronger effect = lower value; B-score at 10 µM; 100,000 tested, 4% active; AID 449739, 2010;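 active = single-dose well whose peak fluorescence ratio is a statistical outlier from its plate by either plate-standardised score or position-corrected B-score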
Target sequence (O95180 whole entry, looked up): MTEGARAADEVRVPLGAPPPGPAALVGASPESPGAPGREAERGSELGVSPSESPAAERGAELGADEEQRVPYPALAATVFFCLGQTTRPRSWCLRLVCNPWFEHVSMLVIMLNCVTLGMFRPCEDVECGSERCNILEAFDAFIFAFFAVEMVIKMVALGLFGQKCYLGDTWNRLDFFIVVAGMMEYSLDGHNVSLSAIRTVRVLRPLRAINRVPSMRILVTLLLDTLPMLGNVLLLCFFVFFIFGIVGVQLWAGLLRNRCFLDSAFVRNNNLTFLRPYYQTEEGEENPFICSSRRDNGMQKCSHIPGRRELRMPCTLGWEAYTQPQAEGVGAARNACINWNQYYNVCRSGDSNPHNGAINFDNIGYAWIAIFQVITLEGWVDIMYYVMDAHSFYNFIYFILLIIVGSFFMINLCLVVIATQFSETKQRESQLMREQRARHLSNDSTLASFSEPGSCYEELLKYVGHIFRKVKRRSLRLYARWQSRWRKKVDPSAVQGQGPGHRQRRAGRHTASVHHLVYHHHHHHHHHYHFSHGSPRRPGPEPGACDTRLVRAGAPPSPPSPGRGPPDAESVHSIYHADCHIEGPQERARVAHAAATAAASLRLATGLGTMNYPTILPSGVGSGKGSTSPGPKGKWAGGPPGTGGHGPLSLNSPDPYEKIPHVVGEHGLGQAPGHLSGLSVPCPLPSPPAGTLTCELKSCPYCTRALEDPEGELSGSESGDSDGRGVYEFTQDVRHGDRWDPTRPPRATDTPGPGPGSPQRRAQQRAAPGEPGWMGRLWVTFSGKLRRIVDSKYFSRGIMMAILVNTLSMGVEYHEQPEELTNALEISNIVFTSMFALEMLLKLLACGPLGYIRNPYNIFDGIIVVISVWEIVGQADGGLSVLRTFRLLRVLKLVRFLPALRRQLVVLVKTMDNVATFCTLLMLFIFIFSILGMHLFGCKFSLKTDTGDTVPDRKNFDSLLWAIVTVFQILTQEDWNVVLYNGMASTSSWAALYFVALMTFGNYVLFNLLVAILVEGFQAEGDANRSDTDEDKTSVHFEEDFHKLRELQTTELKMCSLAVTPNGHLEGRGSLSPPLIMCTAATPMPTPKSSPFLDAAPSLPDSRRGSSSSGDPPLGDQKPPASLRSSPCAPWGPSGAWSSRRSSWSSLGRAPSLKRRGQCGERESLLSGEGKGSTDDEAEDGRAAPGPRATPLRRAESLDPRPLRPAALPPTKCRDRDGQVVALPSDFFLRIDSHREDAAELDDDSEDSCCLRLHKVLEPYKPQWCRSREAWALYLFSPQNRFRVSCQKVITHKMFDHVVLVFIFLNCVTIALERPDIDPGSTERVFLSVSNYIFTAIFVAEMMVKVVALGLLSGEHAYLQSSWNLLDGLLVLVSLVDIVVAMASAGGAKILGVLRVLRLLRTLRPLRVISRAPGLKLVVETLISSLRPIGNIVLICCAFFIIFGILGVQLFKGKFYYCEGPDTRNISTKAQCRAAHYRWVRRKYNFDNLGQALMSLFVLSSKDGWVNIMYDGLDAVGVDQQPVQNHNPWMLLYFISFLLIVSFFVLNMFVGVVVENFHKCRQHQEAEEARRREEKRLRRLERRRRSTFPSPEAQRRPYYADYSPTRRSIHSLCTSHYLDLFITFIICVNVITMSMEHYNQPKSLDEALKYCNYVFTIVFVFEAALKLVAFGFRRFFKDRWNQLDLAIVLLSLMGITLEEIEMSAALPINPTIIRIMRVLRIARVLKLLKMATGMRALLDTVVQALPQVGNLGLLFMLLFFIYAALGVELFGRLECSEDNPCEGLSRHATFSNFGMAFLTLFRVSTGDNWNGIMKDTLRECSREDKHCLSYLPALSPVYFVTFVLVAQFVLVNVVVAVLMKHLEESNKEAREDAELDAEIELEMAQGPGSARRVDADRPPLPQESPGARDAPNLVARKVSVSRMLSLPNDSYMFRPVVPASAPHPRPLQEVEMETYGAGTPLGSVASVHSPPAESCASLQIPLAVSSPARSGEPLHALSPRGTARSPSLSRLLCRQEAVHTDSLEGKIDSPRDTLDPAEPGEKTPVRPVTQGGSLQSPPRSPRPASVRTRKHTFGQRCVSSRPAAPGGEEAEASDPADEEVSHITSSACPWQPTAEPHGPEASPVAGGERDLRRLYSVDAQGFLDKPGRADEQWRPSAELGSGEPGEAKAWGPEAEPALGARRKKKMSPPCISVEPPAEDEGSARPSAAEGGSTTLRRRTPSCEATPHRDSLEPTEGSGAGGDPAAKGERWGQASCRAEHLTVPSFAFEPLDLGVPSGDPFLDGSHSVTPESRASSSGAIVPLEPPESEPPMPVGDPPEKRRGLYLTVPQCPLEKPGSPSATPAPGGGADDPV
sEH act = soluble epoxide hydrolase activators, primary screen, biochemical, human sEH | Bifunctional epoxide hydrolase 2 (Homo sapiens), P34913 | purified human sEH enzymatic activity, activator screen | activation, % at 2 µM | 91,000 tested, 0.04% active; in the data active = activation above about 37%
sEH inh = soluble epoxide hydrolase inhibitors, primary screen, biochemical, human sEH; AID 707, 2007; recombinant human sEH enzymatic activity assay; 91,000 tested, 0.34% active; inhibition, % at 2 µM; in the data active = inhibition above about 80%
Numbers without * were called inactive; nt = no result given. Cut-off read from the data, not from the text of the source, unless noted: active = inhibition above about 30%; inactive = the rest.

SMILES | PostGolgi ctrl | PostGolgi yeast | Cav3 T inh | sEH act | sEH inh
CCOc1cc(C(=O)NCCOC)ccc1OC | 8.3 | 26.9 | 0.749 | 2.8 | -0.2
O=C(Nc1ccc(Cl)cc1)c1cc(S(=O)(=O)N2CCOCC2)cs1 | 10.3 | 1.8 | -0.404 | -55.2 | 54.2
CCn1c(CNC(=O)COc2ccc(C(C)C)cc2)nnc1SCC(=O)Nc1ccccc1F | 3.4 | 5.1 | -1.9 | -25.9 | 27.4
S=C(NCCc1ccccc1)Nc1ccc(Cl)cc1Cl | 4.2 | -9.6 | -5.11* | -16.2 | 18.5
O=C1/C(=C\c2cccs2)N=C(c2cccs2)N1Nc1ccccc1 | 16.9 | 4.4 | -1.01 | 5.9 | -3.6
COc1ccc(-c2nnc(SCC(=O)Nc3ncc(C)s3)n2-c2ccccc2)cc1OC | -0.6 | -7.9 | 0.46 | -3.3 | 4.6
CCN(CC)C(=O)N1CCN(S(=O)(=O)c2ccc(C)cc2)CC1 | 8.5 | -5.3 | 0.062 | -1.1 | -0.8
O=C(O)C[C@H]1c2cc(F)ccc2S(=O)(=O)N1C1CCN(Cc2ccccc2)CC1 | nt | nt | 1.05 | nt | nt
CCOC(=O)c1cnc2scnn2c1=O | 37.0* | 6.1 | nt | nt | nt
CCOCCCNC(=O)c1cc2sc(Cl)cc2n1CC | 7.4 | 38.7* | -1.87 | nt | nt
C/C=C/C=C/C(=O)[C@@H]1[C@@H]([C@]2(C)OC(=O)C(C)=C2O)[C@H]2/C(=C(O)/C=C/C=C/C)C(=O)[C@]1(C)C(=O)C2(C)O (some centres undefined) | nt | nt | 1.77 | nt | nt
CCOc1ccc(OCC)c(C2C(C#N)=C(N)N(c3cccnc3)C3=C2C(=O)CC(C)(C)C3)c1 (centres undefined) | -2.7 | 2.8 | -0.0123 | 0.1 | 0.1
C=CCn1c(-c2ccc(OC)cc2)nc2ccccc21 | 12.4 | -5.5 | -0.838 | -7.0 | 6.3
Cc1ccccc1CSCCNC(=O)CN(c1ccc2c(c1)OCO2)S(C)(=O)=O | 5.4 | -4.6 | -4.25* | -1.3 | 3.5
CCn1c(SCc2nc(-c3ccccc3)no2)nnc1-c1cccs1 | 14.2 | 4.7 | -0.788 | 4.4 | -4.1
O=C(NCC1(c2ccccc2)CCCC1)C1(c2ccccc2)CCCC1 | nt | nt | -6.57* | 3.6 | 0.0
O=C(Cn1cnc2ccccc2c1=O)Nc1nnc(SCc2ccccc2)s1 | 1.4 | -5.7 | -1.54 | -3.4 | 4.3
CCCN(CCC)c1nc2ccccc2n2c(C)nnc12 | 45.0* | 9.8 | -4.05 | 5.0 | -1.6
Fc1ccc(Cn2c(-c3cscn3)nc3ccccc32)c(Cl)c1 | 33.7* | 3.5 | -0.00905 | -6.3 | 3.6
CC[C@H](C)/C=C(C)/C=C/C(=O)Cc1cc(O)c(C)c(O)c1C=O | nt | nt | -3.64* | nt | nt
CCNC(=O)NC(=O)C(C)Sc1nc2ccccc2n1CC(C)C (centres undefined) | 31.8* | -2.8 | -2.3 | 9.9 | -8.5
O=C(Nc1ccccc1)C(O)C(O)C(=O)Nc1ccccc1 (centres undefined) | nt | nt | 1.51 | nt | nt
NC(=S)Nc1cccc2cccnc12 | 34.7* | 11.0 | -0.0407 | 1.0 | -1.4
COCCn1cc(C(=O)N2CCN(C)CC2)c2c3ccccc3n(C)c2c1=O | 2.6 | -1.9 | 1.14 | -9.2 | 7.7
N#Cc1c(NC(=O)COC(=O)C2CC3C=CC2C3)oc(-c2ccccc2)c1-c1ccccc1 (centres undefined) | 15.4 | 7.2 | -6* | -3.0 | 1.2
SMILES | PostGolgi ctrl | PostGolgi yeast | Cav3 T inh | sEH act | sEH inh
CC1CCN(S(=O)(=O)c2ccc(NC(=O)CCN3C(=O)c4ccccc4C3=O)cc2)CC1 | 5.8 | 83.4* | -2.46 | 16.6 | -19.4
Cc1noc(C)c1CSc1nc2sc3c(c2c(=O)n1C)CCCC3 | 39.6* | 0.2 | -1.11 | 1.8 | -1.8
COc1ccc(C2=NN(CN3C(=O)C(=O)c4ccccc43)C(c3ccc(Br)cc3)C2)cc1 (centres undefined) | 31.9* | 4.2 | -0.504 | 0.8 | -0.7
O=C(N/N=C/c1ccco1)/C(=C/c1cccc([N+](=O)[O-])c1)NC(=O)c1ccccc1 | -0.9 | -9.7 | 0.0617 | 3.6 | -1.3
Cc1ccc(OCC(O)Cn2c(=N)n(Cc3ccccc3)c3ccccc32)cc1 (centres undefined) | 5.3 | -3.3 | -5.27* | 6.5 | -8.4
COc1ccc(C2CC(c3ccccc3)n3nc(NC(=O)c4cccs4)nc3N2)cc1 (centres undefined) | -1.0 | -1.3 | nt | -5.1 | 3.9
Nc1nnc(SCC(=O)NC23CC4CC(CC(C4)C2)C3)s1 | 2.1 | 1.3 | -0.956 | -9.9 | 7.5
COC(=O)Cn1cccc1C(=O)c1ccccc1 | 23.6 | 1.9 | 0.169 | 7.3 | -4.3
COc1ccc(Br)cc1C1N2CC3(C)CN1CC(C)(C2)C3=O (centres undefined) | 39.1* | 2.8 | 0.663 | nt | nt
CCOC(=O)Cc1csc(NC(=O)CSc2nc(N)c3c(C)c(C)sc3n2)n1 | 4.8 | -0.5 | 0.123 | 0.5 | -2.4
CCc1nnc(NC(=O)c2cc(-c3ccccc3)nn2-c2ccccc2)s1 | 8.4 | 13.8 | -3.47 | nt | nt
CCOC(=O)c1oc2ccccc2c1NC(=O)COc1cccc(OC)c1 | 3.7 | -3.8 | -0.0665 | 3.4 | -2.3
CCOC(=O)C(C)Sc1nc2c(c(=O)[nH]c(=O)n2C)n1Cc1ccc(Cl)cc1 (centres undefined) | 31.8* | 3.0 | -0.382 | nt | nt
C=CCSc1nc(C)cc(/C=C\c2ccccc2)c1C#N | 9.6 | 14.6 | -2.98 | -8.6 | 10.7
COc1cccc(C2=NOC(C(=O)NCCN3CCOCC3)C2)c1 (centres undefined) | 19.9 | -10.2 | 0.19 | -4.0 | 3.3
COc1ccc2nc(Nc3nc(C)c(CCC(C)C)c(=O)[nH]3)nc(C)c2c1 | 31.3* | -1.4 | -5.36* | 1.0 | 2.0
CC(C)(C)NC(=O)C(c1ccco1)N(C(=O)Cn1nnc(-c2ccc(F)cc2)n1)c1ccccc1F (centres undefined) | 79.2* | 76.3* | -5.02* | 16.3 | -12.2
C=CCn1c(SCc2c(C)noc2C)nc2sc3c(c2c1=O)CCCC3 | 14.8 | -3.3 | -3.76* | -5.6 | 6.1
CCN(CC)S(=O)(=O)c1cc(C(=O)Nc2cc(Cl)ccc2N2CCN(C)CC2)ccc1Cl | 16.4 | 3.6 | -7.65* | -8.1 | 7.3
CN1C=CC2=C(C#N)C(N)C(C#N)(C#N)[C@H](c3ccccc3)[C@H]2C1 (some centres undefined) | nt | nt | -0.00231 | 17.4 | -18.3
CC(Oc1ccc(Cl)cc1Cl)C(=O)Nc1ccc(S(=O)(=O)Nc2cnc3ccccc3n2)cc1 (centres undefined) | 48.8* | 57.3* | -2.29 | -8.4 | 10.6
O=C(COC(=O)c1cccc(S(=O)(=O)N2CCOCC2)c1)Nc1nc(-c2ccccc2Cl)cs1 | -1.0 | 4.8 | -4.99* | 2.8 | -0.9
O=S(=O)(CCOc1ccccc1)c1nc2ccccc2[nH]1 | 9.9 | -0.3 | 1.79 | -6.7 | 4.7
O=C1C2C3C=CC(C3)C2C(=O)N1/N=C/c1cc(Br)cc([N+](=O)[O-])c1O (centres undefined) | 3.9 | -1.6 | -2.54 | 3.6 | -3.5
N#Cc1nc(COc2ccccc2)oc1N1CCC(Cc2ccccc2)CC1 | 40.3* | -4.5 | -5.62* | -7.3 | 8.7
Cc1ccccc1NC(=O)N1CCCC(c2nc(-c3ccc(F)cc3)no2)C1 (centres undefined) | 18.4 | 6.2 | -2 | nt | nt
N#C/C(C(=O)N1CCOCC1)=C1/SC(Cc2ccccc2)C(=O)N1c1ccccc1 (centres undefined) | -0.6 | 6.1 | -0.453 | nt | nt
COc1ccc(/C=C/C(O)=C2/C(=O)N(C)C3(C)CC2c2ccccc2O3)cc1 (centres undefined) | 25.6 | 1.1 | -5.04* | 12.8 | -12.5
O=c1c2c(-c3ccco3)csc2nc(SCc2cn3cccnc3n2)n1-c1ccccc1 | 35.9* | -5.3 | -4.43* | -49.9 | 49.7

From PubChem BioAssay
